High-throughput results from PubChem.
A selection: hits, their analogues and other compounds. The true share with any hit is near 1.4%.
AID504770: growth inhibitors of E. coli YBA685 in a screen for V. cholerae RctB (chromosome II replication) inhibitors. E. coli YBA685 rctB-dependent plasmid, OD600 growth, 3 h; active compounds read low. z-score (test concentration not listed). 130,000 compounds, 0.27% hits. AID 504770; in the data active = z-score below about -2, passing the limit was not always enough
MenB inh: blocks the Mycobacterium tuberculosis MenB enzyme. P9WNP5. MenB enzyme assay, absorbance read-out. inhibition, % (concentration not given with the values). 100,000 compounds, 0.43% hits; in the data active = inhibition above about 21%, passing the limit was not always enough
Target sequence (P9WNP5 whole entry, looked up): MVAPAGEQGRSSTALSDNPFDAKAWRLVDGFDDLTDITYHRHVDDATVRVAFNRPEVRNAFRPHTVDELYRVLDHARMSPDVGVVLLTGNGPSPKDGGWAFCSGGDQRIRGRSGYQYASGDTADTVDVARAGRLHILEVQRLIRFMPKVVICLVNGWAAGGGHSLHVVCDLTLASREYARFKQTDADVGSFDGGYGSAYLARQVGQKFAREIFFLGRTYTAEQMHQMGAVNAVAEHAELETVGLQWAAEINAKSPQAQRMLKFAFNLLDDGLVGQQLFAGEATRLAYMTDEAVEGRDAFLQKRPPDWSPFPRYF
Mtb MbtI inh: blocks the Mycobacterium tuberculosis siderophore enzyme MbtI; P9WFX0; purified MbtI enzyme, fluorescence intensity read-out; inhibition, % (concentration not given with the values); 100,000 compounds, 0.89% hits; AID 493033; in the data active = inhibition mostly above about 56%, no sharp cut-off; inactive = mostly below about 77%
Polio RdRp inh: poliovirus RNA polymerase inhibition | % elongation, % (compound at 16.7 µg/mL) | AID 588519 | poliovirus polymerase elongation, fluorescence polarization; active compounds read low | 150,000 compounds, 0.66% hits; in the data active = % elongation below about 90%
Hits are given with their value; . = inactive; / = not tested or not shown.

SMILES	AID504770	MenB inh	Mtb MbtI inh	Polio RdRp inh
Cc1n[nH]c(=S)n1CC1CCCO1 (centres undefined)	.	.	.	.
Cc1c(-c2ccccc2)nc2ccccc2c1C(=O)O	.	34	.	.
O=C(Nc1ccccc1)Nn1cnc2ccccc2c1=O	.	.	.	.
CCOC(=O)c1sc(NC(=O)c2cc(C(C)C)on2)c(C(=O)OCC)c1C	.	.	.	.
CNC(=S)NNc1ncc(C(F)(F)F)cc1Cl	.	.	.	.
CC(NC(=O)Cn1nc(Cc2cccnc2)c2ccccc2c1=O)c1ccc2c(c1)OCCO2 (centres undefined)	.	/	/	/
Cc1noc(C)c1-n1sc(=O)n(CC2CC2)c1=O	.	.	99	.
O=S(=O)(/N=c1/cc(-c2ccccc2)ss1)c1ccccc1	.	.	/	.
COC(=O)C(C)N(C#N)c1nc(C)cc(C)n1 (centres undefined)	.	/	.	/
CCOC(=O)c1sc(N=NC2=C(O)CCCC2=O)c(C(=O)OCC)c1C	.	.	.	42
Cc1n[nH]c(=O)nc1NCC1CCCO1 (centres undefined)	.	/	/	/
COC(=O)c1c(-c2cccs2)csc1NC(=O)c1ccc(C(C)C)cc1	/	/	/	67.0
O=c1c(Br)cccc(Br)c1O	-3.5	.	.	.
CCn1c2ccccc2c2n[nH]c(=S)nc21	.	.	.	.
O=C(N/N=C/c1ccc(O)cc1)Nc1cccc2nsnc12	.	37	.	.
CC(=S)Nc1ccc2c(c1)OCO2	.	.	73	72
Brc1csc(CNCCc2ccco2)c1	.	.	.	86.0
O=C(Cn1c(=S)[nH]c2ccccc21)c1ccc(-c2ccccc2)cc1	.	.	/	.
C=CCN1C(=O)CS/C1=C(\C#N)S(=O)(=O)c1ccc(C)cc1	-2.85	.	.	.
CCCCNC(=O)Sc1ccc2ccccc2c1	.	.	.	84
CCN(CC)C(=O)CSc1n[nH]c(=S)s1	.	.	91	.
COC(=O)C1=C(NC(=O)Cc2cccs2)CCS1	.	.	.	.
CN(C)c1ccc(/C=N/OC(=O)NC2CCCCC2)cc1	.	.	.	.
COc1ccc(-n2c(SCCC#N)nc3ccccc32)cc1	.	.	.	.
N#Cc1nc2c(-c3nc4ccccc4s3)c(N)n(Cc3ccccc3)c2nc1C#N	.	.	.	.
SMILES	AID504770	MenB inh	Mtb MbtI inh	Polio RdRp inh
Cc1ccc(C(=O)Sc2nnc3ccccn23)cc1	.	/	.	.
Cc1nc(-c2ccc3c(c2)CCO3)sc1C(=O)NC1CCS(=O)(=O)C1 (centres undefined)	.	/	/	/
Cc1cc(C)nc(N(C#N)C(=S)N(C)C)n1	.	.	102.2	.
CCc1cccc(NC(=S)N(C2CCCCC2)C(C)c2cccs2)c1 (centres undefined)	.	.	.	.
COc1ccc(C(=O)CSC#N)cc1OC	.	32	/	.
NC(=S)c1sccc1CS(=O)c1ccc(Cl)cc1 (centres undefined)	.	.	59	.
CCNC(=S)Nc1ccccc1	.	.	.	.
CCCc1nc(=S)[nH][nH]1	.	.	.	.
CCOC(=O)c1c(NC(=O)c2cc(-c3cccc(Cl)c3)on2)sc(C)c1C	/	/	/	.
CCOC(=O)c1c(NC(=O)c2ccccc2C)sc2c1CCCC2	/	/	/	84
S=C(S)N1CCCC1	-3.45	.	95.7	.
Cc1ccc(N2C(=O)CC(NCc3ccc(S(N)(=O)=O)cc3)C2=O)cc1Cl (centres undefined)	.	.	.	.
Cc1ccsc1C(N)=S	.	.	.	.
S=c1cc(-c2ccccc2)[nH]c(=S)[nH]1	.	.	86	.
CC(Sc1nnnn1Cc1cccs1)C(=O)Nc1ccc(S(=O)(=O)N2CCCCC2)cc1 (centres undefined)	.	.	.	.
CC12CCC(=O)N1C(C(=O)O)Cc1c2[nH]c2ccccc12 (centres undefined)	.	.	.	85
CCSc1nc2c(c(=O)[nH]c(=O)n2C)n1CC	.	.	98	.
Cc1ccc(O)c(C(=O)c2cnn(C(=O)Cc3csc(C)n3)c2)c1	.	.	.	86
CC1=C(C)C(=O)C(NCC2CCCO2)=CC1=O (centres undefined)	.	.	.	70
Cc1ccc(S(=O)(=O)/N=C2/C=C(Sc3ncn[nH]3)C(=O)c3ccccc32)cc1	.	/	87.7	/
N#Cc1cc(Cl)ccc1Nc1ncnc(N)n1	-2.4	/	/	/
